Data published in the supplement of paper PMC6555819.

Assays:
Test in all cases: PBM binding z-score (relative to random genomic background probes); higher = stronger binding; sequences stand for … in GC…GCGATTGACAGCGTAGAATGAAGG
[1] = test system: FXR:RXRa (NR concentration 270 nM, RXRa partner concentration 90 nM)
Procedure, shortened: (§1)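 Regression normalization was applied to scanned fluorescence from custom Agilent 4×180K protein-binding microarrays. Before scanning, arrays were incubated 1 h with ligand-free nuclear receptor dimers, and binding was detected with antibodies against each partner (one per run). Binding z-scores use the random background probes as reference.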

[2] = test system: LXRa:RXRa (NR concentration 270 nM, RXRa partner concentration 90 nM)
Procedure, shortened: as §1

[3] = test system: LXRa homodimer (NR concentration 270 nM)
Procedure, shortened: as §1

[4] = test system: LXRb:RXRa (NR concentration 270 nM, RXRa partner concentration 90 nM)
Procedure, shortened: as §1

[5] = test system: LXRb homodimer (NR concentration 270 nM)
Procedure, shortened: as §1

[6] = test system: PPARa:RXRa (NR concentration 270 nM, RXRa partner concentration 90 nM)
Procedure, shortened: as §1

[7] = test system: PPARg:RXRa (NR concentration 180 nM, RXRa partner concentration 90 nM)
Procedure, shortened: as §1

[8] = test system: PPARg:RXRa 270nM:90nM, anti-RXR (NR concentration 270 nM, RXRa partner concentration 90 nM)
Procedure, shortened: as §1

[9] = test system: PPARg:RXRa 30nM:10nM, anti-RXR (NR concentration 30 nM, RXRa partner concentration 10 nM)
Procedure, shortened: as §1

[10] = test system: PPARg:RXRa 90nM:30nM, anti-RXR (NR concentration 90 nM, RXRa partner concentration 30 nM)
Procedure, shortened: as §1

[11] = test system: PPARg:RXRa DBDmut IVT, anti-RXR (DBD mutation: RXRa K156A/R161A, NR concentration 270 nM, RXRa partner concentration 90 nM)
Procedure, shortened: as §1

[12] = test system: PPARg:RXRa IVT, anti-PPARg (NR concentration 270 nM, RXRa partner concentration 90 nM)
Procedure, shortened: as §1

[13] = test system: PPARg DBDmut:RXRa IVT, anti-PPARg (DBD mutation: PPARg1 K132A/R137A, NR concentration 270 nM, RXRa partner concentration 90 nM)
Procedure, shortened: as §1

[14] = test system: PPARg DBDmut IVT, anti-PPARg (DBD mutation: PPARg1 K132A/R137A, NR concentration 270 nM)
Procedure, shortened: as §1

[15] = test system: PPARg homodimer (NR concentration 180 nM)
Procedure, shortened: as §1

[16] = test system: PXR:RXRa (NR concentration 270 nM, RXRa partner concentration 90 nM)
Procedure, shortened: as §1

[17] = test system: PXR homodimer (NR concentration 270 nM)
Procedure, shortened: as §1

[18] = test system: RARa:RXR (NR concentration 270 nM, RXRa partner concentration 90 nM)
Procedure, shortened: as §1

[19] = test system: RARa homodimer (NR concentration 270 nM)
Procedure, shortened: as §1

[20] = test system: RARb:RXRa (NR concentration 270 nM, RXRa partner concentration 90 nM)
Procedure, shortened: as §1

Sequence: ATTAGCAGGCCAAGGGTCACTCAAGATTAGTCCG
- PBM binding z-score [1]: 2.8
- PBM binding z-score [2]: 2.8
- PBM binding z-score [3]: 0.436
- PBM binding z-score [4]: 2.69
- PBM binding z-score [5]: -0.147
- PBM binding z-score [6]: 4.73
- PBM binding z-score [7]: 7.98
- PBM binding z-score [8]: 7.44
- PBM binding z-score [9]: 6.52
- PBM binding z-score [10]: 7.55
- PBM binding z-score [11]: 0.795
- PBM binding z-score [12]: 3.76
- PBM binding z-score [13]: 0.0508
- PBM binding z-score [14]: 0.161
- PBM binding z-score [15]: 1.61
- PBM binding z-score [16]: 3.2
- PBM binding z-score [17]: -0.179
- PBM binding z-score [18]: 4.06
- PBM binding z-score [19]: 0.0408
- PBM binding z-score [20]: 3.62

Sequence: ATCTCGAGGTAACAAGTTCAGTGAAAGAGAGGAC
- PBM binding z-score [1]: 0.617
- PBM binding z-score [2]: 0.888
- PBM binding z-score [3]: 0.333
- PBM binding z-score [4]: 0.61
- PBM binding z-score [5]: 0.253
- PBM binding z-score [6]: 1.51
- PBM binding z-score [7]: 0.717
- PBM binding z-score [8]: 0.867
- PBM binding z-score [9]: -0.0837
- PBM binding z-score [10]: 0.456
- PBM binding z-score [11]: 0.257
- PBM binding z-score [12]: 1.41
- PBM binding z-score [13]: 0.523
- PBM binding z-score [14]: 1.06
- PBM binding z-score [15]: 0.56
- PBM binding z-score [16]: 1.74
- PBM binding z-score [17]: 1.63
- PBM binding z-score [18]: 1.3
- PBM binding z-score [19]: 0.416
- PBM binding z-score [20]: 1.73

Sequence: AGAATGAGGTAACCAAAGATCAGGGAAACGCTTG
- PBM binding z-score [1]: -0.0845
- PBM binding z-score [2]: 3.81
- PBM binding z-score [3]: -0.311
- PBM binding z-score [4]: 0.439
- PBM binding z-score [5]: -0.22
- PBM binding z-score [6]: 1.21
- PBM binding z-score [7]: 1.15
- PBM binding z-score [8]: 0.888
- PBM binding z-score [9]: 0.575
- PBM binding z-score [10]: 0.541
- PBM binding z-score [11]: 3.05
- PBM binding z-score [12]: 2.17
- PBM binding z-score [13]: 1.22
- PBM binding z-score [14]: 1.42
- PBM binding z-score [15]: -0.124
- PBM binding z-score [16]: 0.0437
- PBM binding z-score [17]: -0.0264
- PBM binding z-score [18]: 0.577
- PBM binding z-score [19]: 0.155
- PBM binding z-score [20]: 0.403

Sequence: ATCGAAAGGTCGAGGTGAATATAGAGAAAGGGAA
- PBM binding z-score [1]: 4.19
- PBM binding z-score [2]: 3.5
- PBM binding z-score [3]: 0.21
- PBM binding z-score [4]: 2.79
- PBM binding z-score [5]: 0.889
- PBM binding z-score [6]: 4.65
- PBM binding z-score [7]: 3.91
- PBM binding z-score [8]: 3.97
- PBM binding z-score [9]: 1.51
- PBM binding z-score [10]: 2.95
- PBM binding z-score [11]: 0.454
- PBM binding z-score [12]: 2.9
- PBM binding z-score [13]: 1.3
- PBM binding z-score [14]: 0.685
- PBM binding z-score [15]: 1.72
- PBM binding z-score [16]: 2.6
- PBM binding z-score [17]: 0.39
- PBM binding z-score [18]: 3.39
- PBM binding z-score [19]: 1.13
- PBM binding z-score [20]: 4.2

Sequence: CAAACTAGGTCACGAAAGGTCCAAGTCGAATGAC
- PBM binding z-score [1]: 4.78
- PBM binding z-score [2]: 3.96
- PBM binding z-score [3]: 0.544
- PBM binding z-score [4]: 2.73
- PBM binding z-score [5]: 0.334
- PBM binding z-score [6]: 5.45
- PBM binding z-score [7]: 8.99
- PBM binding z-score [8]: 7.44
- PBM binding z-score [9]: 4.78
- PBM binding z-score [10]: 7.28
- PBM binding z-score [11]: 8.4
- PBM binding z-score [12]: 9.01
- PBM binding z-score [13]: 1.98
- PBM binding z-score [14]: 0.788
- PBM binding z-score [15]: 2.59
- PBM binding z-score [16]: 3.32
- PBM binding z-score [17]: 0.339
- PBM binding z-score [18]: 3.32
- PBM binding z-score [19]: 1
- PBM binding z-score [20]: 4.51

Sequence: GGAACGAGTGCATTCGAGTTGATAGCATGGCGAT
- PBM binding z-score [1]: -0.159
- PBM binding z-score [2]: 0.374
- PBM binding z-score [3]: -0.89
- PBM binding z-score [4]: -0.659
- PBM binding z-score [5]: -1.1
- PBM binding z-score [6]: -0.426
- PBM binding z-score [7]: 0.302
- PBM binding z-score [8]: -0.652
- PBM binding z-score [9]: -0.79
- PBM binding z-score [10]: -1.09
- PBM binding z-score [11]: -0.308
- PBM binding z-score [12]: -0.6
- PBM binding z-score [13]: -1.05
- PBM binding z-score [14]: -0.767
- PBM binding z-score [15]: -1.32
- PBM binding z-score [16]: 2.91
- PBM binding z-score [17]: 3.49
- PBM binding z-score [18]: -0.0398
- PBM binding z-score [19]: -1.2
- PBM binding z-score [20]: -0.311

Sequence: CAACCAAGGTGAACAAGGTCGTTGATTACTATTC
- PBM binding z-score [1]: 1.58
- PBM binding z-score [2]: 1.48
- PBM binding z-score [3]: 0.275
- PBM binding z-score [4]: 2.09
- PBM binding z-score [5]: -0.212
- PBM binding z-score [6]: 2.67
- PBM binding z-score [7]: 1.33
- PBM binding z-score [8]: 1.41
- PBM binding z-score [9]: 0.118
- PBM binding z-score [10]: 0.789
- PBM binding z-score [11]: 2.56
- PBM binding z-score [12]: 3.05
- PBM binding z-score [13]: 0.422
- PBM binding z-score [14]: 0.588
- PBM binding z-score [15]: 0.973
- PBM binding z-score [16]: 2.8
- PBM binding z-score [17]: 1.68
- PBM binding z-score [18]: 2.42
- PBM binding z-score [19]: 0.281
- PBM binding z-score [20]: 2.29

Sequence: CGAAGTAGGTCAGAACAGGACAGTGAAGGATGAT
- PBM binding z-score [1]: 1.72
- PBM binding z-score [2]: 1.2
- PBM binding z-score [3]: -0.0962
- PBM binding z-score [4]: 0.449
- PBM binding z-score [5]: 0.019
- PBM binding z-score [6]: 3.32
- PBM binding z-score [7]: 5.69
- PBM binding z-score [8]: 4.81
- PBM binding z-score [9]: 2.22
- PBM binding z-score [10]: 4.14
- PBM binding z-score [11]: 7.52
- PBM binding z-score [12]: 7.53
- PBM binding z-score [13]: 0.926
- PBM binding z-score [14]: 0.783
- PBM binding z-score [15]: 1.04
- PBM binding z-score [16]: 0.897
- PBM binding z-score [17]: -0.0169
- PBM binding z-score [18]: 0.781
- PBM binding z-score [19]: 0.475
- PBM binding z-score [20]: 2.75

Sequence: CTCGAAAGGTCGTGCCCAGGTGAGTATACCAAAC
- PBM binding z-score [1]: 5.26
- PBM binding z-score [2]: 3.99
- PBM binding z-score [3]: 0.422
- PBM binding z-score [4]: 3.22
- PBM binding z-score [5]: 0.542
- PBM binding z-score [6]: 4.81
- PBM binding z-score [7]: 2.54
- PBM binding z-score [8]: 3.88
- PBM binding z-score [9]: 1.14
- PBM binding z-score [10]: 2.23
- PBM binding z-score [11]: 0.771
- PBM binding z-score [12]: 1.91
- PBM binding z-score [13]: 0.249
- PBM binding z-score [14]: 0.285
- PBM binding z-score [15]: 2.38
- PBM binding z-score [16]: 3.17
- PBM binding z-score [17]: 0.0798
- PBM binding z-score [18]: 4.63
- PBM binding z-score [19]: 0.0863
- PBM binding z-score [20]: 3.91

Sequence: TAGCCTAGGTCATTCTGGGGCCAGTATAGAAAGC
- PBM binding z-score [1]: 4.29
- PBM binding z-score [2]: 3.66
- PBM binding z-score [3]: 0.795
- PBM binding z-score [4]: 2.94
- PBM binding z-score [5]: 1.34
- PBM binding z-score [6]: 3.37
- PBM binding z-score [7]: 1.98
- PBM binding z-score [8]: 2.19
- PBM binding z-score [9]: 0.292
- PBM binding z-score [10]: 1.44
- PBM binding z-score [11]: 1.71
- PBM binding z-score [12]: 2.77
- PBM binding z-score [13]: 0.208
- PBM binding z-score [14]: 0.242
- PBM binding z-score [15]: 0.886
- PBM binding z-score [16]: 2.29
- PBM binding z-score [17]: -0.248
- PBM binding z-score [18]: 2.76
- PBM binding z-score [19]: -0.372
- PBM binding z-score [20]: 3.67
